Bioassay records from PubChem.
TIM10 inh: growth inhibitors of isogenic TIM10 control yeast, primary screen, counter-screen for tim10-1 yeast inhibitor project, luminescence, uHTS; 330,000 compounds, 1.4% hits; AID 463195, 2010; inhibition, % at 10 µM; S. cerevisiae TIM10 strain growth, BacTiter-Glo luminescence, 24 h;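 active means inhibition of 40% or more at the single tested concentration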;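 further: wild-type TIM10 isogenic control strain grown at permissive 25 °C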
PfHsp90 set2: growth inhibition of PfHsp90-expressing yeast, primary screen, antimalarial PfHsp90 inhibitor project, S. cerevisiae, BacTiter-Glo luminescence, single point, set 2. 310,000 compounds, 0.32% hits. BacTiter-Glo ATP, 48 h; yeast lacking PDR1 and PDR3 efflux regulators. AID 504621, 2011. inhibition, % at 9.4 µM;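 active means every replicate shows inhibition above about 80%, whatever the replicate mean, limit read from the data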;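 further: 0% = DMSO neutral controls and 100% = 20 µM radicicol positive controls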
tim10-1 inh: growth inhibitors of tim10-1 mutant yeast, primary screen, luminescence, uHTS | S. cerevisiae tim10-1 ts strain growth, BacTiter-Glo, 24 h | inhibition, % at 20 µM | 330,000 compounds, 2.2% hits | AID 463190, 2010;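 active means inhibition of at least 40%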;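 further: mutant grown at 25 °C; 0% = DMSO wells with yeast and 100% = wells holding no yeast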
NALP1 inh: NALP1 inflammasome inhibitors in reconstituted yeast, colorimetric, S. cerevisiae, triplicate retest. S. cerevisiae NALP1/ASC/caspase-1 growth, X-gal OD620, 72 h. inhibition, % at 10 µM. AID 2071, 2009. 280,000 compounds, 0.61% hits; in the data active means inhibition mostly above about 24%, no sharp cut-off; inactive means mostly below about 32%
tim23-1 inh: growth inhibitors of tim23-1 mutant yeast, primary screen, luminescence, uHTS; S. cerevisiae tim23-1 growth, BacTiter-Glo luminescence, 24 h; inhibition, % at 20 µM; 330,000 compounds, 1.3% hits;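 active means growth inhibition of the mutant yeast at or above 50%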;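 further: temperature-sensitive mutant grown at 25 °C; plate controls were DMSO-treated mutant yeast for no effect and medium wells lacking yeast for full effect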
SKKanGAS inh: S. pyogenes SKKanGAS growth inhibitors in kanamycin, primary screen, streptokinase expression inhibitor project, SKKanGAS strain, BacTiter-Glo luminescence. 6 h. inhibition, % at 7.5 µM. 300,000 compounds, 1.3% hits;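 active means mean replicate score, as percent of positive control median, at least 50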;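 further: strain carries kanamycin resistance gene driven by streptokinase promoter and grows in 40 µg/ml kanamycin; loss of luminescence reflects streptokinase promoter inhibition or plain growth inhibition; 0% = median of DMSO wells and 100% = positive control at its reference dose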
tim10-1 conf: growth inhibitors of tim10-1 mutant yeast, confirmation, single concentration, luminescence, S. cerevisiae; S. cerevisiae tim10-1 ts strain growth, BacTiter-Glo, 24 h; inhibition, % at 20 µM; 7,400 compounds, 56% hits; shares compounds with tim10-1 inh;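 active means inhibition of yeast growth at or above a set limit in either of two repeat tests at 20 µM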;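 further: tim10-1 mutant grown at permissive 25 °C to find synthetic lethal compounds; 0% = DMSO yeast wells and 100% = medium wells without yeast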
The depositor's hits bear a star. An excerpt weighted towards active compounds, which were near 4.8% of everything screened.

For COc1ccc(/C=C2\SC(N3CCCCC3)=NC2=O)cc1 the results were TIM10 inh 31, PfHsp90 set2 -10, tim10-1 inh 47*, NALP1 inh -13, tim23-1 inh 46, SKKanGAS inh -6 and tim10-1 conf 44*.
Screening Cc1cc(/C=N\NC(=O)CC(=O)NC2CCCCC2)c(C)n1-c1ccc(Cl)c(Cl)c1 returned TIM10 inh -9, PfHsp90 set2 15, tim10-1 inh 46*, NALP1 inh -1, tim23-1 inh 0, SKKanGAS inh 12 and tim10-1 conf -20.
`O=C1N(c2ccccc2)C[C@@H]2C[C@@H](c3cc4ccccc4o3)N3CCC[C@@]123` gave TIM10 inh 9, PfHsp90 set2 8, tim10-1 inh 21, NALP1 inh -3, tim23-1 inh 20 and SKKanGAS inh 0.
`COc1ccc(N(CC(=O)N2CCN(Cc3ccccc3)CC2)S(=O)(=O)c2ccccc2)cc1` gave TIM10 inh 8, PfHsp90 set2 -9, tim10-1 inh 15, NALP1 inh 11, tim23-1 inh 17 and SKKanGAS inh 0.
CNC(=O)COC(=O)/C=C/c1cn(-c2ccccc2)nc1-c1ccc2c(c1)OCCO2 was read as TIM10 inh 21, tim10-1 inh 41*, NALP1 inh 4, tim23-1 inh 11, SKKanGAS inh -9 and tim10-1 conf 29*.
For COc1ccc(-n2c(C)cc(C(=O)CSc3nnc(-c4ccoc4C)n3C)c2C)cc1 the results were TIM10 inh 4, PfHsp90 set2 0, tim10-1 inh 40*, NALP1 inh -2, tim23-1 inh 25, SKKanGAS inh -2 and tim10-1 conf 19.
c1cncc(-c2nc(NCc3ccco3)c3ccccc3n2)c1 was read as TIM10 inh 16, PfHsp90 set2 -22, tim10-1 inh 41*, NALP1 inh 22, tim23-1 inh 30, SKKanGAS inh -6 and tim10-1 conf 37*.
`O=S(=O)(Nc1cccc(Cl)c1)c1cccc(-n2cnnn2)c1` gave TIM10 inh -3, tim10-1 inh -12 and tim23-1 inh 3.
Screening CCOc1ccc(NCC(=O)Nc2ccc(Cl)cc2C)cc1 returned TIM10 inh 17, tim10-1 inh 45*, NALP1 inh -3, tim23-1 inh 34, SKKanGAS inh 2 and tim10-1 conf 20.
Screening O=C(Nc1ccccc1C(=O)Nc1ccccc1C(=O)O)c1ccccc1 returned TIM10 inh 9, PfHsp90 set2 -6, tim10-1 inh 47*, NALP1 inh 9, tim23-1 inh 31, SKKanGAS inh 33 and tim10-1 conf 26.
Screening O=C(COC(=O)CCC(=O)c1ccccc1)Nc1nnc(-c2ccccc2)o1 returned TIM10 inh -2, tim10-1 inh -4, tim23-1 inh -16 and SKKanGAS inh 39.
Screening O=C(CC1S/C(=N/N=C2CCCCCC2)NC1=O)Nc1ccc(Br)cc1F (stereo not given) returned TIM10 inh 17, PfHsp90 set2 -8, tim10-1 inh 44*, NALP1 inh -13, tim23-1 inh 35, SKKanGAS inh 1 and tim10-1 conf 21.
Screening Cc1cc(C)n2nc(SCc3cc(=O)oc4ccc5ccccc5c34)nc2n1 returned TIM10 inh 25, PfHsp90 set2 -14, tim10-1 inh 17, NALP1 inh 4, tim23-1 inh 7 and SKKanGAS inh 1.
For COc1ccccc1-c1noc(CCC(=O)Nc2cc(C(F)(F)F)ccc2Cl)n1 the results were TIM10 inh 11, tim10-1 inh 43*, NALP1 inh 2, tim23-1 inh 25, SKKanGAS inh 5 and tim10-1 conf 22.
S=c1[nH]cnc2scc(-c3ccc(Br)cc3)c12 was read as TIM10 inh -4, PfHsp90 set2 -7, tim10-1 inh 19, NALP1 inh 10, tim23-1 inh -32 and SKKanGAS inh 2.
For O=S(=O)(c1ccc(-c2csc(-c3cccnc3)n2)cc1)N1CCCC1 the results were TIM10 inh 27, PfHsp90 set2 -19, tim10-1 inh 44*, NALP1 inh 30, tim23-1 inh 31, SKKanGAS inh 11 and tim10-1 conf 39*.
`NC1CCN(c2cccc(Cl)n2)CC1` gave TIM10 inh 2, tim10-1 inh -1, tim23-1 inh 4 and SKKanGAS inh -3.
For COc1ccccc1NC(=S)N(Cc1cccnc1)Cc1ccccc1Cl the results were TIM10 inh 31, PfHsp90 set2 7, tim10-1 inh 24, NALP1 inh 2, tim23-1 inh 7 and SKKanGAS inh 6.
Screening NS(=O)(=O)c1ccc(CCNC(=O)C2CCCCN2S(=O)(=O)c2ccccc2)cc1 (stereo not given) returned TIM10 inh -10, PfHsp90 set2 5, tim10-1 inh 6, NALP1 inh -4, tim23-1 inh 5 and SKKanGAS inh -6.
Cc1cc(/C=N\NC(=O)CC(=O)NC2CCCCC2)c(C)n1-c1cccc(Cl)c1Cl was read as TIM10 inh 8, PfHsp90 set2 -22, tim10-1 inh 10, NALP1 inh 22, tim23-1 inh 27 and SKKanGAS inh 9.
For CCOC(=O)/C(C#N)=C1/C(=O)N(Cc2ccccc2)c2ccccc21 the results were TIM10 inh 31, PfHsp90 set2 8, tim10-1 inh 49*, NALP1 inh 9, tim23-1 inh 48 and tim10-1 conf 29.
Screening COc1ccc(-n2cnc3c(sc4nc(N5CCOCC5)c5c(c43)CCCC5)c2=O)cc1 returned TIM10 inh 25, PfHsp90 set2 -14, tim10-1 inh -4, NALP1 inh 22, tim23-1 inh 5 and SKKanGAS inh 14.
For Cc1ccc(C(=O)Nc2nc3ccc(S(C)(=O)=O)cc3s2)o1 the results were TIM10 inh 26, tim10-1 inh 44*, NALP1 inh -55, tim23-1 inh 44, SKKanGAS inh 12 and tim10-1 conf 38*.
CC1CCCN(C(=O)C2CCN(Cc3ccc4c(c3)OCO4)CC2)C1 (stereo not given) was read as TIM10 inh -12, PfHsp90 set2 23, tim10-1 inh 3, NALP1 inh 4, tim23-1 inh 3 and SKKanGAS inh 1.
For N/C(=N\OC(=O)c1ccc(Cl)cc1)c1cccnc1 the results were TIM10 inh 33, PfHsp90 set2 17, tim10-1 inh 65*, NALP1 inh -15, tim23-1 inh 50, SKKanGAS inh -4 and tim10-1 conf 62*.
